{"source": "PubChem BioAssay", "key": {"[1]": {"assay": "polyglutamine-triggered caspase-3 activation inhibitors, cell-based (AID 1583)", "details": "polyglutamine-induced caspase-3 activation, cell assay; stronger effect = higher value;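 tested at 10 µM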"}, "[2]": {"assay": "suppressors of polyQ aggregation in yeast, 75Q-TubU reporter (AID 1593)", "details": "Yeast 75Q polyglutamine aggregation reporter"}, "[3]": {"assay": "rescue of polyQ-huntingtin neuronal dysfunction in worms, whole organism, C. elegans mechanosensory neurons, N-terminal huntingtin (AID 1599)", "details": "touch response, stronger effect = higher value"}, "[4]": {"assay": "inhibitors of mitochondrial cytochrome c release, biochemical, purified mitochondria (AID 1603);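 for all read-outs here: mouse liver mitochondria challenged with calcium chloride; signal normalized to the plate average as 100%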", "details": "stronger effect = lower value"}, "[5]": {"assay": "inhibitors of polyQ protein aggregation (AID 1604)", "details": "polyglutamine-induced protein aggregation inhibition assay; stronger effect = higher value; tested at 2.5 µM"}, "[6]": {"assay": "enhancers of glutamate uptake in motor neurons, MN-1 cell line (AID 1612);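 for all read-outs here: tested at 1 µM final; 0% = mean of DMSO vehicle wells on each plate; positive means more glutamate uptake than control and negative means less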", "details": "MN-1 motor neuron cells, stronger effect = higher value"}, "[7]": {"assay": "suppressors of polyglutamine aggregation in yeast, 75Q-TubH (AID 1616)", "details": "S. cerevisiae 75Q-TubH polyglutamine aggregation suppression; stronger effect = higher value"}, "[8]": {"assay": "liver-stage malaria parasite growth inhibition, primary screen, cell-based, HepG2, luciferase luminescence, HepG2 viability (AID 624349; in the data active = parasite load remaining mostly below about 12%, no sharp cut-off; inactive = mostly above about 10%;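 for all read-outs here: 100% = mean of DMSO negative control wells on the same plate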)", "details": "P. berghei liver stage in HepG2, luciferase luminescence, concentration not given here; parasite load remaining: stronger effect = lower value; viability: measured here: HepG2 viability without parasites"}, "[9]": {"assay": "differential killing of epithelial or mesenchymal cells, primary screen, imaging, PC-3E GFP, TEM4-18 mCherry, co-culture (AID 1345086;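 active = compounds killing one labelled cell type while sparing the other, by normalised counts and ratio limits, not self-fluorescent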;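 for all read-outs here: cells exposed to compound for 72 h before imaging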;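 for red/green cell ratio (normalised): normalised mesenchymal count divided by normalised epithelial count so high means epithelial killing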)", "details": "imaging cell counts, at 1 µM; for red/green cell ratio (normalised): actives lie on both sides, counts scaled to control wells, 1 = unselective"}, "[10]": {"assay": "growth inhibition of DIPG glioma cells, dose response, cell-based, SU-DIPG-XIII, MIPE4.0, CellTiter-Glo, qHTS (AID 1347061; cut-off not given, nearly all actives have AC50 up to about 37 µM;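 note: cells exposed to compound for 48 hours before readout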)", "details": "SU-DIPG-XIII viability, CellTiter-Glo ATP luminescence"}, "[11]": {"assay": "growth inhibition of DIPG glioma cells, dose response, cell-based, SU-DIPG-IV, MIPE4.0, CellTiter-Glo, qHTS (AID 1347063; cut-off not given, nearly all actives have AC50 up to about 30 µM;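 note: compound exposure lasted 48 hours before the viability readout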)", "details": "SU-DIPG-IV viability, CellTiter-Glo ATP luminescence"}, "[12]": {"assay": "viability loss in pontine glioma line – cell-based, SU-DIPG-XXV, MIPE5.0, CellTiter-Glo, qHTS, dose response (AID 1347065);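 note: cells exposed to compound for 48 hours before ATP readout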", "details": "CellTiter-Glo ATP luminescence"}, "[13]": {"assay": "sensitizers of A549 cells to miR-34 induction, primary screen, imaging, A549 dox-inducible miR-34, nuclei and caspase counts (AID 1347080;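 active = compounds whose cell count with miR-34 switched on is under 0.7 times the count with it off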)", "details": "A549 miR-34 inducible, Hoechst nuclei count, 48 h"}, "[14]": {"target": "NAD(+) hydrolase SARM1 (Homo sapiens) (UniProt Q6SZW1)", "sequence (Q6SZW1 whole entry, looked up)": "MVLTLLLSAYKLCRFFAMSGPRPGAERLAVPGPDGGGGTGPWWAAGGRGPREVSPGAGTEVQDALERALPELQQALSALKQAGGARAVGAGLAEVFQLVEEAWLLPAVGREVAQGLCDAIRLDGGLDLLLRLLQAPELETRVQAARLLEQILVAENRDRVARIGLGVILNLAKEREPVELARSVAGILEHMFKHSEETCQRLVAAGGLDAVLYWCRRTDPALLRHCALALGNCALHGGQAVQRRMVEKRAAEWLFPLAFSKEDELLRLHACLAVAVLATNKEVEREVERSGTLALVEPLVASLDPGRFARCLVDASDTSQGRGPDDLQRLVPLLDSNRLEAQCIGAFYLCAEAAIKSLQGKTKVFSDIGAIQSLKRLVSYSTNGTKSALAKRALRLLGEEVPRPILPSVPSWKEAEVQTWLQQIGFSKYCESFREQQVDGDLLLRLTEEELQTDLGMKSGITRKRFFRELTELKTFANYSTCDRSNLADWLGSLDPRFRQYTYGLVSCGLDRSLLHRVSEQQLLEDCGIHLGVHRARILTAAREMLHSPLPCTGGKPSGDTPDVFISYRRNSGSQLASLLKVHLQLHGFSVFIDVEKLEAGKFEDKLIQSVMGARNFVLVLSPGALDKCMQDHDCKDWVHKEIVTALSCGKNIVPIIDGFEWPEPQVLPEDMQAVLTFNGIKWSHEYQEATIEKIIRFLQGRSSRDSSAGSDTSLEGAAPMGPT", "assay": "SARM1 TIR NADase inhibitors, cell lysate, NAD-Glo luminescence (AID 1508614;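 active = compound whose remaining NAD level is above about 45 nM, limit read from the data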)", "details": "SAM-TIR HEK293T lysate NADase, at 1 µM, stronger effect = higher value"}, "[15]": {"target": "Mitogen-activated protein kinase 7 (Homo sapiens) (UniProt Q13164)", "sequence (Q13164 whole entry, looked up, the tested form may be a part)": "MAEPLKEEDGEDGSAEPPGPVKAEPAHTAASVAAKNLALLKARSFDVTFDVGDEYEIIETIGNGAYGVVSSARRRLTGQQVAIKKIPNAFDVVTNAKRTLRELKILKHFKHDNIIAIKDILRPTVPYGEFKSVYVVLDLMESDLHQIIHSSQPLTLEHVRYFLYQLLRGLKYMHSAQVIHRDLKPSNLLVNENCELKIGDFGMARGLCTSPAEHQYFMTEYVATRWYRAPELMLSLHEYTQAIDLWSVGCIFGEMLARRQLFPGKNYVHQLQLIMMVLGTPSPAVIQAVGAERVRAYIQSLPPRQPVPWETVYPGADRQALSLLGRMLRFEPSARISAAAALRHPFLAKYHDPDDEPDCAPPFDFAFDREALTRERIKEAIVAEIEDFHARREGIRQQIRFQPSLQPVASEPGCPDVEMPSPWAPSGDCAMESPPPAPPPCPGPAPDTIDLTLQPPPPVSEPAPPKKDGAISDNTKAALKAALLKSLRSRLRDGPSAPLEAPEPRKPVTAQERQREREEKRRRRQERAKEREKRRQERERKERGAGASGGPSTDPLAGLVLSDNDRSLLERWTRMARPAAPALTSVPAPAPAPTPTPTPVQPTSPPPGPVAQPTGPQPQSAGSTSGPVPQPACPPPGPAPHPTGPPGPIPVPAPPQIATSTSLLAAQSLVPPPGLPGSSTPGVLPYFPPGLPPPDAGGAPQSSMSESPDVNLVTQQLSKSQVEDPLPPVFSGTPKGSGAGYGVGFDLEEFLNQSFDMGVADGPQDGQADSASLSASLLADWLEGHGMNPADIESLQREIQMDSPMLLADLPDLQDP", "assay": "ERK5 transactivation activators in reporter cells, primary screen, cell-based, HTS (AID 1508626;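 active = luciferase signal above three times the same-plate solvent-only control wells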;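 note: luciferase driven by Gal4-ERK5 fusion binding five Gal4 sites before minimal TATA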)", "details": "HeLa Gal4-ERK5 transactivation, 18 h, at 5 µM, stronger effect = higher value"}, "[16]": {"assay": "growth inhibition of DIPG glioma cells, dose response, cell-based, JHH-DIPG-1, MIPE4.0, CellTiter-Glo, qHTS (AID 1347062; cut-off not given, nearly all actives have AC50 up to about 27 µM)", "details": "JHH-DIPG-1 viability, CellTiter-Glo ATP luminescence"}, "[17]": {"assay": "SU-DIPG-VI glioma cell viability, MIPE4.0 library, CellTiter-Glo luminescence, qHTS (AID 1347066; cut-off not given, nearly all actives have AC50 up to about 30 µM;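 note: cells exposed to compound for 48 hours before readout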)", "details": "CellTiter-Glo ATP luminescence"}, "[18]": {"assay": "growth inhibition of DIPG glioma cells, dose response, cell-based, SU-DIPG-XVII, MIPE5.0, CellTiter-Glo, qHTS (AID 1347060);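 for AC50: cells exposed to compound for 48 hours before viability readout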", "details": "SU-DIPG-XVII viability, CellTiter-Glo ATP luminescence"}, "[19]": {"assay": "growth inhibition of DIPG glioma cells, dose response, cell-based, SU-DIPG-XIII, MIPE5.0, CellTiter-Glo, qHTS (AID 1347064; cut-off not given, nearly all actives have AC50 up to about 23 µM;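 for AC50: cells exposed to compound for 48 hours before the viability read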)", "details": "SU-DIPG-XIII viability, CellTiter-Glo ATP luminescence"}, "[20]": {"assay": "JHH-DIPG-1 glioma cell viability, MIPE5.0 library, CellTiter-Glo luminescence, qHTS (AID 1347067);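 note: cells exposed to compound for 48 hours before readout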", "details": "JHH-DIPG-1 glioma viability, CellTiter-Glo ATP luminescence"}, "[21]": {"assay": "SU-DIPG-XXV glioma cell viability, MIPE5.0 library, qHTS (AID 1347068; cut-off not given, nearly all actives have IC50 up to about 30 µM)"}, "[22]": {"details": "measured here: epithelial PC-3E GFP cell survival"}, "[23]": {"details": "measured here: mesenchymal TEM4-18 mCherry cell survival"}, "[24]": {"details": "stronger effect = lower value, cell number ratio, induced over uninduced"}, "[25]": {"details": "measured here: relative caspase fold change +Dox/-Dox"}, "[26]": {"details": "measured here: total cells with miR-34 induction, stronger effect = lower value"}, "[27]": {"details": "measured here: total cells without miR-34 induction"}}, "note": "Values joined by “and” are separate entries in the source; they are usually repeats but may differ in a detail not shown here. Equal entries are not always repeated. Results filed as inconclusive are left out. For part of these data: Potency and affinity values are given separately. Active and inactive are the calls of the source. Unless noted, no cut-off is given here; in the data, nearly all actives have AC50 up to about 26 µM."}
{"compound": "C=CC[C@@H]1/C=C(\\C)C[C@H](C)C[C@H](OC)[C@H]2O[C@@](O)(C(=O)C(=O)N3CCCC[C@H]3C(=O)O[C@H](/C(C)=C/[C@@H]3CC[C@@H](O)[C@H](OC)C3)[C@H](C)[C@@H](O)CC1=O)[C@H](C)C[C@@H]2OC", "values": [{"measurement": "inhibition", "setting": "[1]", "value": -0.04, "unit": "%"}, {"measurement": "score", "setting": "[2]", "value": -0.08}, {"measurement": "rescue above control", "setting": "[3]", "value": 0}, {"measurement": "cytochrome c release ratio", "setting": "[4]", "value": 2.76}, {"measurement": "inhibition of aggregation", "setting": "[5]", "value": 0, "unit": "%"}, {"measurement": "glutamate uptake change", "setting": "[6]", "value": 0, "unit": "%"}, {"measurement": "aggregation suppression score", "setting": "[7]", "value": 0.207}, {"measurement": "parasite load remaining", "setting": "[8]", "value": "58.3% (inactive)"}, {"measurement": "viability", "setting": "[8]", "value": 97.1, "unit": "%"}, {"measurement": "red/green cell ratio (normalised)", "setting": "[9]", "value": "1.19 (inactive)"}, {"measurement": "normalised cell number", "setting": "[9]; [22]", "value": 0.77}, {"measurement": "normalised cell number", "setting": "[9]; [23]", "value": 0.91}, {"measurement": "AC50", "setting": "[10]", "value": "23.5 µM (active)"}, {"measurement": "AC50", "setting": "[11]", "value": "1.18 µM (active)"}, {"measurement": "AC50", "setting": "[12]", "value": "20.9 µM (active)"}, {"measurement": "fold change", "setting": "[13]; [24]", "value": "1.03 (inactive) and 0.874 (inactive)"}, {"measurement": "fold change", "setting": "[13]; [25]", "value": "1.61 and 2.51"}, {"measurement": "cell count", "setting": "[13]; [26]", "value": "4360 and 8620"}, {"measurement": "cell count", "setting": "[13]; [27]", "value": "4240 and 9860"}, {"measurement": "remaining NAD", "setting": "[14]", "value": "10 nM (inactive)"}, {"measurement": "luciferase signal", "setting": "[15]", "value": "68 AU (inactive)"}]}
{"compound": "CN(C)CC[C@H](c1ccc(Cl)cc1)c1ccccn1", "values": [{"measurement": "parasite load remaining", "setting": "[8]", "value": "101% (inactive) and 66.4% (inactive)"}, {"measurement": "viability", "setting": "[8]", "value": "77.5% and 96.6%"}, {"measurement": "red/green cell ratio (normalised)", "setting": "[9]", "value": "1.35 (inactive)"}, {"measurement": "normalised cell number", "setting": "[9]; [22]", "value": 0.95}, {"measurement": "normalised cell number", "setting": "[9]; [23]", "value": 1.28}, {"measurement": "outcome", "setting": "[10]", "value": "inactive"}, {"measurement": "outcome", "setting": "[16]", "value": "inactive"}, {"measurement": "outcome", "setting": "[11]", "value": "inactive"}, {"measurement": "outcome", "setting": "[17]", "value": "inactive"}, {"measurement": "fold change", "setting": "[13]; [24]", "value": "0.84 (inactive)"}, {"measurement": "fold change", "setting": "[13]; [25]", "value": 2.94}, {"measurement": "cell count", "setting": "[13]; [26]", "value": 10500}, {"measurement": "cell count", "setting": "[13]; [27]", "value": 12500}, {"measurement": "luciferase signal", "setting": "[15]", "value": "80 AU (inactive)"}]}
{"compound": "Cc1oc(=O)oc1CN1CCN(c2cc3c(cc2F)c(=O)c(C(=O)O)c2n3C(C)C2)CC1", "note": "(centres undefined)", "values": [{"measurement": "red/green cell ratio (normalised)", "setting": "[9]", "value": "0.94 (inactive)"}, {"measurement": "normalised cell number", "setting": "[9]; [22]", "value": 0.97}, {"measurement": "normalised cell number", "setting": "[9]; [23]", "value": 0.91}, {"measurement": "fold change", "setting": "[13]; [24]", "value": "0.994 (inactive)"}, {"measurement": "fold change", "setting": "[13]; [25]", "value": 0.87}, {"measurement": "cell count", "setting": "[13]; [26]", "value": 9060}, {"measurement": "cell count", "setting": "[13]; [27]", "value": 9120}]}
{"compound": "C[C@H]1COC2=C1C(=O)C(=O)c1c2ccc2c1CCCC2(C)C", "values": [{"measurement": "red/green cell ratio (normalised)", "setting": "[9]", "value": "0.82 (inactive)"}, {"measurement": "normalised cell number", "setting": "[9]; [22]", "value": 0.98}, {"measurement": "normalised cell number", "setting": "[9]; [23]", "value": 0.8}, {"measurement": "AC50", "setting": "[18]", "value": "20.9 µM (active)"}, {"measurement": "outcome", "setting": "[10]", "value": "inactive"}, {"measurement": "AC50", "setting": "[11]", "value": "13.2 µM (active)"}, {"measurement": "AC50", "setting": "[19]", "value": "18.6 µM (active)"}, {"measurement": "AC50", "setting": "[12]", "value": "20.9 µM (active)"}, {"measurement": "outcome", "setting": "[17]", "value": "inactive"}, {"measurement": "AC50", "setting": "[20]", "value": "20.9 µM (active)"}, {"measurement": "outcome", "setting": "[21]", "value": "inactive"}, {"measurement": "luciferase signal", "setting": "[15]", "value": "80 AU (inactive)"}]}
{"compound": "N[C@@H](CC(=O)N1CCn2c(nnc2C(F)(F)F)C1)Cc1cc(F)c(F)cc1F", "values": [{"measurement": "parasite load remaining", "setting": "[8]", "value": "48.9% (inactive)"}, {"measurement": "viability", "setting": "[8]", "value": 95.5, "unit": "%"}, {"measurement": "red/green cell ratio (normalised)", "setting": "[9]", "value": "1.25 (inactive)"}, {"measurement": "normalised cell number", "setting": "[9]; [22]", "value": 0.94}, {"measurement": "normalised cell number", "setting": "[9]; [23]", "value": 1.18}, {"measurement": "outcome", "setting": "[10]", "value": "inactive"}, {"measurement": "outcome", "setting": "[16]", "value": "inactive"}, {"measurement": "outcome", "setting": "[19]", "value": "inactive"}, {"measurement": "outcome", "setting": "[12]", "value": "inactive"}, {"measurement": "outcome", "setting": "[17]", "value": "inactive"}, {"measurement": "outcome", "setting": "[20]", "value": "inactive"}, {"measurement": "outcome", "setting": "[21]", "value": "inactive"}, {"measurement": "remaining NAD", "setting": "[14]", "value": "10 nM (inactive)"}, {"measurement": "luciferase signal", "setting": "[15]", "value": "92 AU (inactive)"}]}
{"compound": "C[C@]12CCC3c4ccc(O)cc4CCC3C1CCC2=O", "note": "(some centres undefined)", "values": [{"measurement": "parasite load remaining", "setting": "[8]", "value": "83.7% (inactive) and 77.8% (inactive)"}, {"measurement": "viability", "setting": "[8]", "value": "75.2% and 91.3%"}, {"measurement": "red/green cell ratio (normalised)", "setting": "[9]", "value": "0.96 (inactive)"}, {"measurement": "normalised cell number", "setting": "[9]; [22]", "value": 1.03}, {"measurement": "normalised cell number", "setting": "[9]; [23]", "value": 0.99}, {"measurement": "outcome", "setting": "[18]", "value": "inactive"}, {"measurement": "outcome", "setting": "[10]", "value": "inactive"}, {"measurement": "outcome", "setting": "[11]", "value": "inactive"}, {"measurement": "outcome", "setting": "[12]", "value": "inactive"}, {"measurement": "outcome", "setting": "[17]", "value": "inactive"}, {"measurement": "outcome", "setting": "[20]", "value": "inactive"}, {"measurement": "outcome", "setting": "[21]", "value": "inactive"}, {"measurement": "fold change", "setting": "[13]; [24]", "value": "1.01 (inactive)"}, {"measurement": "fold change", "setting": "[13]; [25]", "value": 1.48}, {"measurement": "cell count", "setting": "[13]; [26]", "value": 10400}, {"measurement": "cell count", "setting": "[13]; [27]", "value": 10300}]}
